Laboratory results: PubChem BioAssay
Calls of active or inactive are those of the source. Unless noted, no rule for the calls is given here.

Columns and labels:
[1] = system: XIP peptide (Xip251-270) binding; experiment: small-molecule binders of XIP peptide, primary screen, biochemical, small-molecule microarray, fluorescence 635/667 nm, 0.1 µg/mL protein (AID 1182); details: fluorescent protein binding, 635 nm, higher = more signal, called active from +8 up or from −8 down
[2] = system: XIP peptide (Xip251-270); experiment: small-molecule binders of XIP peptide, primary screen, biochemical, small-molecule microarray, fluorescence 635/667 nm, 0.5 µg/mL protein (AID 1183); details: small-molecule microarray binding, fluorescence 635 nm; higher = more signal
[3] = Plasmodium falciparum growth inhibition, primary screen, strain 3D7, DAPI fluorescence, 100 nL (AID 1184);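 also: parasites grown inside human red blood cells in medium with human serum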; details: P. falciparum 3D7 growth, 3 d, higher = more signal
[4] = molecular target: Homeobox protein Hox-A13 (Mus musculus) (UniProt Q62424); experiment: inhibitors of HoxA13-DNA binding, primary screen, biochemical, fluorescence polarization, labeled oligonucleotide (AID 1185); details: 15 min, higher = more signal, called active from +8 up or from −8 down
[5] = inhibitors of hydroxyurea-induced Chk1 phosphorylation, primary screen, imaging, HeLa, phospho-Chk1 antibody, percent positive cells (AID 1186); details: hydroxyurea-induced phospho-Chk1 immunofluorescence imaging, higher = more signal
[6] = inhibitors of hydroxyurea-induced Chk1 phosphorylation, primary screen, imaging, HeLa, phospho-Chk1 nuclear intensity (AID 1187); details: hydroxyurea-induced phospho-Chk1 immunofluorescence imaging, higher = more signal

Sequence of Homeobox protein Hox-A13 (Mus musculus) (Q62424 whole entry, looked up): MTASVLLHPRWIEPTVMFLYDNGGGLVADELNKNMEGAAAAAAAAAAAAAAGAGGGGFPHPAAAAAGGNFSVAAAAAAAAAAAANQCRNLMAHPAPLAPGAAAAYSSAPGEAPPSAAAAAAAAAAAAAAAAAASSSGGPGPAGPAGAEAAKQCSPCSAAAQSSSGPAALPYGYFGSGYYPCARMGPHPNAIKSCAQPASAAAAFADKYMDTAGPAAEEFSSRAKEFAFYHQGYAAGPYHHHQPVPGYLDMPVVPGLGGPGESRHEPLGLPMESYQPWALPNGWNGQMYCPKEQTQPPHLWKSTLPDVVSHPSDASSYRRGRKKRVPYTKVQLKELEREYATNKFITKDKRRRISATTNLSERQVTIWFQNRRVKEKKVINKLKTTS

In the case of CN(C)CCCNC(=O)[C@@H]1c2ccccc2C(=O)N(Cc2ccc(OC(F)(F)F)cc2)[C@H]1c1ccc(CO)cc1, the composite z-score [1] is reported as 0.323 (inactive), the composite z-score [2] is reported as 0.721 and the z-score [3] is reported as -1.9. The z-score [4] was -3.41 (inactive), the z-score [5] was -0.234 (inactive) and the z-score [6] was -0.296 (inactive).

With COCCOC(=O)N1C(=O)[C@@]2(c3cc(C#CCC(C(=O)OC)C(=O)OC)ccc31)[C@H](c1ccc(OCCO)cc1)N1[C@H](c3ccccc3)[C@H](c3ccccc3)OC(=O)[C@H]1[C@@H]2C(=O)N1CCN(c2ncccn2)CC1 the composite z-score [1] was 1.42 (inactive), the composite z-score [2] was 0.824 and the z-score [3] was -2.25. For the same molecule, the z-score [4] was 2.08 (inactive), the z-score [5] was -0.163 (inactive) and the z-score [6] was -0.0755 (inactive).

In the case of CN1C(=O)[C@@]2(CCS(=O)(=O)c3ccccc3)N=C(c3ccc(OCCCO)cc3)O[C@H]2c2ccccc21, the composite z-score [1] is reported as 0.489 (inactive), the composite z-score [2] is reported as 0.182 and the z-score [3] is reported as -2.07. For the same molecule, the z-score [4] was -6.19 (inactive), the z-score [5] was -0.262 (inactive) and the z-score [6] was 0.146 (inactive).

In the case of COc1ccc([Si](C)(C)[C@H]2[C@H](CCO)O[C@@]3(C(=O)N(Cc4cccc(N5CCCCC5=O)c4)c4ccccc43)[C@@H]2C)cc1, the composite z-score [1] is reported as 1.41 (inactive), the composite z-score [2] is reported as 0.589 and the z-score [3] is reported as -2.7. For the same molecule, the z-score [4] was -5.06 (inactive), the z-score [5] was -1.36 (inactive) and the z-score [6] was -0.572 (inactive).

In the case of C=C(COC)/C(=C/C[C@@H](OC(=O)c1ccncc1)c1ccc(CO)o1)c1cnc2ccccc2c1, the composite z-score [1] is reported as 0.86 (inactive), the composite z-score [2] is reported as 0.726 and the z-score [3] is reported as -0.58. The z-score [4] was -5.9 (inactive), the z-score [5] was 0.496 (inactive) and the z-score [6] was 0.671 (inactive).

In the case of O=C1O[C@@H](c2ccccc2)[C@@H](c2ccccc2)N2[C@@H](c3ccc(O)cc3)[C@]3(C(=O)Nc4ccccc43)[C@@H](C(=O)Nc3nc4ccccc4s3)[C@H]12, the composite z-score [1] is reported as 1.03 (inactive), the composite z-score [2] is reported as 0.638 and the z-score [3] is reported as -0.247. The z-score [4] was 2.05 (inactive), the z-score [5] was -0.193 (inactive) and the z-score [6] was -0.259 (inactive).

In the case of CCCc1cccc(=O)o1, the composite z-score [1] is reported as 0.684 (inactive), the composite z-score [2] is reported as -0.0514 and the z-score [3] is reported as 0.581. The z-score [4] was -1.77 (inactive), the z-score [5] was 0.0999 (inactive) and the z-score [6] was 0.549 (inactive).

In the case of CCOC(=O)C[C@H]1[C@H](OC(=O)c2ccc(-c3ccccc3)cc2)[C@@H](NC(=O)c2ccc3ccccc3c2)c2cc(OCCCO)ccc2N1C(=O)c1ccc2ccccc2n1, the composite z-score [1] is reported as 0.0454 (inactive), the composite z-score [2] is reported as 0.338 and the z-score [3] is reported as 0.563. For the same molecule, the z-score [4] was -1.16 (inactive), the z-score [5] was -0.361 (inactive) and the z-score [6] was -0.561 (inactive).

For COCCCNC(=O)[C@@]1(Sc2ccc(C)cc2)CC(=O)N(Cc2cc(C(F)(F)F)cc(C(F)(F)F)c2)[C@@H]1c1ccc(CO)cc1, the composite z-score [1] was 0.451 (inactive), the composite z-score [2] was 0.634 and the z-score [3] was -0.0611. For the same molecule, the z-score [4] was -0.737 (inactive), the z-score [5] was 0.155 (inactive) and the z-score [6] was 0.0411 (inactive).

With COC(=O)[C@H](Cc1ccccc1)N1CC(/C=C/C2CC2)=C[C@@H]1[C@@H](O)Cc1ccccc1 the composite z-score [1] was 0.971 (inactive), the composite z-score [2] was 0.639 and the z-score [3] was -0.547. For the same molecule, the z-score [4] was -5.53 (inactive), the z-score [5] was -0.613 (inactive) and the z-score [6] was -0.713 (inactive).

In the case of [N-]=[N+]=NCc1ccccc1C[C@]1(C(=O)NCC(O)CO)N=C(c2ccc(OCCCO)cc2)O[C@H]1c1ccccc1CN=[N+]=[N-] (stereo partly specified), the composite z-score [1] is reported as 0.311 (inactive), the composite z-score [2] is reported as 0.75 and the z-score [3] is reported as -2.78. The z-score [4] was -0.829 (inactive), the z-score [5] was 0.458 (inactive) and the z-score [6] was 0.414 (inactive).

For O=C(O)[C@]1(Cc2ccccc2)N=C(c2ccc(OCCCO)cc2)O[C@@H]1c1ccccc1, the composite z-score [1] was -0.243 (inactive), the composite z-score [2] was 0.48 and the z-score [3] was 1.24. The z-score [4] was -4.93 (inactive), the z-score [5] was 0.282 (inactive) and the z-score [6] was 0.37 (inactive).

With CC(C)N1C(=O)[C@@]2(c3ccc([N+](=O)[O-])cc3)CC(=O)N(C3CCCCC3)[C@@H]2c2ccc(CO)cc21 the composite z-score [1] was 0.888 (inactive), the composite z-score [2] was 0.287 and the z-score [3] was 0.501. For the same molecule, the z-score [4] was 0.0267 (inactive), the z-score [5] was -0.135 (inactive) and the z-score [6] was -0.141 (inactive).

With COC(=O)[C@@]1(Cc2ccc(OC)cc2)[C@H]2c3cc(C(=O)N(C)C)n(Cc4ccccc4)c3C[C@H]2CN1C(=O)c1ccccc1 the composite z-score [1] was 0.0961 (inactive), the composite z-score [2] was -0.248 and the z-score [3] was -0.921. For the same molecule, the z-score [4] was -0.853 (inactive), the z-score [5] was -0.342 (inactive) and the z-score [6] was -0.687 (inactive).

In the case of C[N+](C)(C)CCCC[C@@H]1NC(=O)[C@@H]2C[C@H](C(=O)O)[C@H](c3ccc(O)cc3)N2C1=O, the composite z-score [1] is reported as 2.65 (inactive), the composite z-score [2] is reported as 0.124 and the z-score [3] is reported as -0.195. For the same molecule, the z-score [4] was -1.93 (inactive), the z-score [5] was 0.115 (inactive) and the z-score [6] was 0.274 (inactive).

For COc1ccc([Si](C)(C)[C@@H]2[C@@H](CC(=O)N3CCC[C@H]3CO)O[C@]3(C(=O)N(Cc4ccc(N5C(=O)c6cccc7cccc5c67)cc4)c4ccccc43)[C@H]2C)cc1, the composite z-score [1] was 0.353 (inactive), the composite z-score [2] was 0.792 and the z-score [3] was -2.09. The z-score [4] was -3.19 (inactive), the z-score [5] was 0.48 (inactive) and the z-score [6] was 0.451 (inactive).

In the case of CN(C)CCCNC(=O)[C@@]1(C)c2ccccc2C(=O)N(Cc2cc(C(F)(F)F)cc(C(F)(F)F)c2)[C@H]1c1ccc(CO)cc1, the composite z-score [1] is reported as 0.23 (inactive), the composite z-score [2] is reported as -0.987 and the z-score [3] is reported as -1.27. For the same molecule, the z-score [4] was -2.7 (inactive), the z-score [5] was -0.0172 (inactive) and the z-score [6] was -0.0753 (inactive).

For Cc1ccc(S[C@]2(C(=O)NCc3ccccc3)CC(=O)N(C(C)C)[C@@H]2c2ccc(CO)cc2I)cc1, the composite z-score [1] was 1.17 (inactive), the composite z-score [2] was 0.809 and the z-score [3] was 0.257. For the same molecule, the z-score [4] was -2.88 (inactive), the z-score [5] was 0.422 (inactive) and the z-score [6] was 0.953 (inactive).

In the case of CC(C)C(O)C1C=CC2C(=O)N(C)C(=O)C2N1N(c1ccccc1)c1ccccc1 (stereo unspecified), the composite z-score [1] is reported as 0.618 (inactive), the composite z-score [2] is reported as 0.123 and the z-score [3] is reported as 0.0202. The z-score [4] was -4.48 (inactive), the z-score [5] was 0.307 (inactive) and the z-score [6] was 0.0802 (inactive).

In the case of C=C(COC)/C(=C/C[C@@H](OC(=O)c1ccncc1)c1ccc(OCCO)cc1)c1cnc2ccccc2c1, the composite z-score [1] is reported as 0.39 (inactive), the composite z-score [2] is reported as 0.595 and the z-score [3] is reported as -2.93. The z-score [4] was -5.37 (inactive), the z-score [5] was -0.0998 (inactive) and the z-score [6] was 0.349 (inactive).

For CN(C)C(=O)[C@]1(CCC(=O)OC(C)(C)C)N=C(c2ccc(OCCCO)cc2)O[C@@H]1c1ccccc1, the composite z-score [1] was 0.454 (inactive), the composite z-score [2] was 0.116 and the z-score [3] was 0.201. The z-score [4] was -5.58 (inactive), the z-score [5] was -0.0091 (inactive) and the z-score [6] was 0.277 (inactive).

For COC(=O)[C@@]1(Cc2ccccc2)[C@H]2c3cc(C(=O)N4CCCC4)n(Cc4ccsc4Br)c3C[C@H]2CN1C(=O)c1ccccc1, the composite z-score [1] was 0.427 (inactive), the composite z-score [2] was 0.77 and the z-score [3] was -1.16. For the same molecule, the z-score [4] was -3.29 (inactive), the z-score [5] was 0.17 (inactive) and the z-score [6] was 0.498 (inactive).

With C=C(/C(=C/C[C@@H](OC(=O)c1ccncc1)c1ccccc1OCCO)c1cc(C(=O)OC)ccc1OC)C(C)C the composite z-score [1] was 0.214 (inactive), the composite z-score [2] was 0.596 and the z-score [3] was -2.94. The z-score [4] was -3.84 (inactive), the z-score [5] was -1.77 (inactive) and the z-score [6] was -1.86 (inactive).

With C=CCOC(=O)[C@@H]1[C@H]2C(=O)O[C@H](c3ccccc3)[C@H](c3ccccc3)N2[C@H](c2ccc(OCCOC(=O)[C@H]3C[C@H]4C(=O)N[C@@H](CCCCNC(C)=O)C(=O)N4[C@H]3c3cccc(OCCO)c3)cc2)[C@@]12C(=O)Nc1ccc(I)cc12 the composite z-score [1] was 1.09 (inactive), the composite z-score [2] was 0.822 and the z-score [3] was -1.64. For the same molecule, the z-score [4] was 1 (inactive), the z-score [5] was -0.398 (inactive) and the z-score [6] was -0.929 (inactive).

For C=CCNC(=O)[C@H]1[C@@H]2C(=O)O[C@@H](c3ccccc3)[C@@H](c3ccccc3)N2[C@@H](c2ccccc2OCCO)[C@]12C(=O)N(C(=O)OCCOC)c1ccc(C#CC3=CCCCC3)cc12, the composite z-score [1] was 0.234 (inactive), the composite z-score [2] was 0.719 and the z-score [3] was -2.12. The z-score [4] was 0.724 (inactive), the z-score [5] was 0.557 (inactive) and the z-score [6] was 1.47 (inactive).

In the case of [N-]=[N+]=Nc1ccccc1[C@@H]1OC(c2ccc(OCCCO)cc2)=N[C@]1(CCS(=O)(=O)c1ccccc1)C(=O)NCCN1CCOCC1, the composite z-score [1] is reported as 0.691 (inactive), the composite z-score [2] is reported as 0.433 and the z-score [3] is reported as -2.67. The z-score [4] was -3.85 (inactive), the z-score [5] was 0.147 (inactive) and the z-score [6] was 0.222 (inactive).
